Assay outcomes (PubChem)
esBAF inh – Bmi1 luciferase reporter increase in mESCs, primary screen, esBAF inhibitor project, mouse ES cells, Bmi1 luciferase knock-in, single point | AID 602393, 2012 | 24 h; 100% = twice the neutral-well signal | 350,000 compounds, 2% hits | reporter increase, % at 12.5 µM; in the data active means activation above about 40%; inconclusive means no clear call, values can overlap the other calls;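 further: 0% = median of the plate's neutral control wells and 100% = double that signal; a rise in the Bmi1 reporter signal indicates esBAF inhibition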
MITF act – activators of MITF-driven TRPM1 promoter reporter, primary screen, cell-based, SK-MEL-5, luciferase, single point. SK-MEL-5 TRPM1-promoter luciferase, 24 h; % of positive control, neutral wells = 0. activation, % at 12.5 µM. 300,000 compounds, 0.75% hits. AID 588334, 2011;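 active means mean activation of at least 80% with every replicate also reaching 80%; inconclusive means mean reaches 80% but some replicate falls short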;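 further: 0% = neutral control wells and 100% = parthenolide positive control wells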
Wnt act – Wnt/beta-catenin pathway activators, primary screen, cell-based, plate reader, single point; Wnt/beta-catenin reporter cell assay, activator; activation, % at 9.35 µM; 300,000 compounds, 1.2% hits; in the data active means activation above about 30%, passing the limit was not always enough; inconclusive means no clear call, values can overlap the other calls;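 further: 0% = neutral control wells and 100% = positive control wells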
GAA850 FXN act – FXN promoter activators, primary screen, cell-based, luciferase luminescence, HEK293 lucGAA850. 360,000 compounds, 0.56% hits. activation, % at 6 µM. HEK293 lucGAA850 FXN promoter luciferase reporter, 24 h; percent of 10 µM SAHA response;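 active means activation above the average of all compounds screened plus 3 SD, cutoff fixed separately per campaign, cut at about 7.5% in these data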;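 further: 0% = DMSO wells and 100% = 10 µM SAHA wells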
AHR act – AHR activators, primary screen, cell-based, luminescence, luciferase reporter, human. activation, % at 5 µM. AHR-responsive luciferase reporter cells. 320,000 compounds, 2.5% hits. Aryl hydrocarbon receptor (Homo sapiens), P35869. AID 2796, 2010; in the data active means activation above about 47%;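 further: 0% = vehicle wells and 100% = reference agonist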
Target sequence (P35869 whole entry, looked up): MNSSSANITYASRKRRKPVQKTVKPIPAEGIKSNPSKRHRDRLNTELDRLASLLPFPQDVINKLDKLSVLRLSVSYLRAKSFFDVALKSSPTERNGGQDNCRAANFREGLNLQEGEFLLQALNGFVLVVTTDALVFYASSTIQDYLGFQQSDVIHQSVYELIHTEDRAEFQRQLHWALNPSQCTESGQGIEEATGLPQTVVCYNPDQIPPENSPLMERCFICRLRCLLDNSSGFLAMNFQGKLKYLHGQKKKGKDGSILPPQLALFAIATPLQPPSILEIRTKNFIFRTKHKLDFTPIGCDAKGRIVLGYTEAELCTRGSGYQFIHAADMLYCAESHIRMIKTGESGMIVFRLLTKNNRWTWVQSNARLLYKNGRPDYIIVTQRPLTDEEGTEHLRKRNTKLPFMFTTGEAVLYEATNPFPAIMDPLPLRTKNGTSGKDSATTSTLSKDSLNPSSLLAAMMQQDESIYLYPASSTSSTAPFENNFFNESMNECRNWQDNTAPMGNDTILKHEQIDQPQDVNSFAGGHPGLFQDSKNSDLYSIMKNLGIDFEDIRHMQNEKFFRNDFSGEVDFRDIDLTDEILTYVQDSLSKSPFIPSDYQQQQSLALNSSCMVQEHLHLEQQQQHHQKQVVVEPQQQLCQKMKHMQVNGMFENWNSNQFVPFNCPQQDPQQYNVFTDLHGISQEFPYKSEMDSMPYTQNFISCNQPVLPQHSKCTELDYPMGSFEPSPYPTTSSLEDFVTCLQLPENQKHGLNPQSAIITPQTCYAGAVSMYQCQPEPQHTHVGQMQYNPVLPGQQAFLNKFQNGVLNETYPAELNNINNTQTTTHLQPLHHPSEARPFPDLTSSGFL
esBAF Ring1 qPCR – Ring1 mRNA increase in mouse ESCs, confirmation, esBAF inhibitor project, cell-based, mouse ESC, RT-qPCR, cherry-pick; 550 tested, under 10 active; mouse ESC E14, Ring1 mRNA RT-qPCR fold change; fold change at 33 µM; shares compounds with esBAF inh;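 active means Ring1 gene expression raised more than 2-fold over untreated cells in both replicates at either tested dose; inconclusive means only one replicate above 2-fold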;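 further: Ring1 transcript normalised to actin housekeeping signal by TaqMan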
Fgf4 repress – Fgf4 mRNA decrease in mouse ESCs, confirmation, esBAF inhibitor project, cell-based, mouse ESC, RT-qPCR, cherry-pick. shares compounds with esBAF inh. mouse ESC E14, Fgf4 mRNA qPCR fold change; stronger effect = lower value. Fgf4 expression fold change at 33 µM. 550 compounds, 4% hits;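 active means Fgf4 expression under 0.8 fold of control in both repeat measurements at one or both tested doses; inconclusive means under 0.8 fold in just a single repeat measurement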;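 further: Fgf4 transcript normalised to actin in duplex TaqMan qPCR; cells exposed to compound for 24 h before lysis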
esBAF Bmi1 qPCR – esBAF inhibition via Bmi1 de-repression, confirmation, cell-based, RT-qPCR, mouse ESC, single point, cherry-pick. shares compounds with esBAF inh. mouse ESE14 ES cells, Bmi1 mRNA qPCR fold; stronger effect = higher value. fold change at 33 µM. 550 tested, under 10 active;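 active means Bmi1 expression fold change above 6 at either tested concentration, seen in replicate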
A549 cytotox – A549 cell cytotoxicity, cytotoxicity control, plate reader, single point, cherry-pick; cell viability change % (negative = cytotoxic), % at 25 µM, hits read low; shares compounds with esBAF inh; AID 743188, 2013; 550 tested, under 10 active; call rule not given here
HepG2 tox SP – HepG2 cell cytotoxicity, cytotoxicity control, plate reader, single point, cherry-pick; activity change, negative = inhibition, % at 25 µM; stronger effect = lower value; 550 compounds, 4% hits; shares compounds with esBAF inh; AID 743189, 2013; in the data active means activity change below about -50%
HEK293 cytotox SP – HEK293 cell cytotoxicity, cytotoxicity control, plate reader, single point, cherry-pick; shares compounds with esBAF inh; activity change, negative = inhibition, % at 25 µM, hits read low; 550 compounds, 3% hits; AID 743190, 2013; in the data active means activity change below about -38%, passing the limit was not always enough
Numbers without * were called inactive; ? = inconclusive; · = no result shown. An excerpt weighted towards active compounds, which were near 4.2% of everything screened.

SMILES | esBAF inh | MITF act | Wnt act | GAA850 FXN act | AHR act | esBAF Ring1 qPCR | Fgf4 repress | esBAF Bmi1 qPCR | A549 cytotox | HepG2 tox SP | HEK293 cytotox SP
Cn1c2ccc(F)cc2c2ncn(CCN3CCOCC3)c(=O)c21 | 2 | · | -2 | 2 | 40 | · | · | · | · | · | ·
Cc1cc(C(=O)Nc2cccc3c2O[C@@H](CN(C)C(=O)NC2CCCCC2)[C@H](C)CN([C@@H](C)CO)C3=O)n(C)n1 | -2 | · | · | · | · | · | · | · | · | · | ·
Cc1ccc(C(=O)NCC#N)cc1 | · | -5 | 0 | 1 | 1 | · | · | · | · | · | ·
CC(=O)Nc1ccc(NC(=O)/C=C/c2ccc3c(c2)OCO3)cc1 | · | 29 | 7 | 2 | 1 | · | · | · | · | · | ·
Cc1ccc(Nc2nnc(SCC(=O)Nc3cccc(S(=O)(=O)N4CCCCC4)c3)s2)cc1 | · | 47 | 2 | 0 | -1 | · | · | · | · | · | ·
Cn1nc(-c2ccc(Cl)cc2)c2cc(C(=O)NC3CC3)sc21 | -2 | -22 | -1 | -2 | 46 | · | · | · | · | · | ·
CC(=O)N(/N=C1\Sc2ccccc2C1=O)c1ccccc1 | 81* | · | · | 4 | · | 1.1 | · | 1.2 | -3 | -1 | -12
CC/C(=N\NC(=O)c1cc(C2CC2)[nH]n1)c1ccccc1 | 56* | 68 | 9 | 3 | 26 | 1.5 | 0.8 | 1.6 | 1 | -7 | -4
Cc1ccc(NC(=O)c2ccc3c(=O)n4c(nc3c2)CCC4)cc1F | 67* | 71 | 53* | 5 | -2 | 1 | ? | 1.1 | -6 | 10 | -5
NC(=O)c1sc2nc(-c3cccs3)ccc2c1N | 59* | 14 | 13 | 5 | 8 | 0.99 | 0.94 | 1.2 | -9 | -26 | -9
COC(=O)c1ccc(CSc2nnc(N)s2)cc1 | 30 | 32 | · | 3 | 1 | · | · | · | · | · | ·
Cc1ccc(C(=O)NCC(=O)Nc2ccc3c(c2)CCC3)cc1 | 72* | 46 | -2 | 4 | 8 | 0.89 | 0.88 | 1.4 | -2 | -8 | -8
C[C@H]1CCCCO[C@H](CN(C)CC2CC2)[C@@H](C)CN([C@@H](C)CO)C(=O)c2cc(NC(=O)C3CCCCC3)ccc2O1 | -1 | · | · | · | · | · | · | · | · | · | ·
CO[C@H]1CN(C)C(=O)c2cc(NC(=O)c3ccccc3)ccc2OC[C@H](C)N(C(=O)C2CC2)C[C@@H]1C | 1 | · | · | · | · | · | · | · | · | · | ·
CNC[C@H]1OCCCC[C@@H](C)Oc2ccc(NC(=O)c3ccncc3)cc2C(=O)N([C@@H](C)CO)C[C@H]1C | -3 | · | · | · | · | · | · | · | · | · | ·
Cc1ccc2c(CN(C)Cc3ccccc3)cc(=O)oc2c1 | 88* | · | 13 | · | · | 1.1 | 0.95 | 1.5 | -12 | -6 | -22
CO[C@H]1CN(C)C(=O)c2cc(NC(=O)Nc3cc(Cl)cc(Cl)c3)ccc2OC[C@@H](C)NC[C@H]1C | -7 | · | · | · | · | · | · | · | · | · | ·
Cc1cc(C)cc(C(=O)O/N=C(\N)c2ccc(Br)cc2)c1 | 10 | 21 | · | -3 | 10 | · | · | · | · | · | ·
CC(=O)c1cccc(NC(=O)NCc2ccc3c(c2)OCO3)c1 | 5 | 8 | 2 | 2 | 14 | · | · | · | · | · | ·
CCN(CC)C(=O)Oc1ccc2c(=O)c(-c3ccc(OC)cc3)coc2c1 | 61* | ? | 20 | 1 | -3 | 1.1 | 0.83 | 1.6 | -6 | 2 | -6
COc1ccc(Nc2nc(C)c(C(C)=O)s2)cc1 | 82* | · | 5 | · | · | 1.2 | 0.88 | 1.4 | -5 | -8 | 0
O=C(Nc1cccc2ccccc12)c1cnccn1 | 63* | 25 | · | 2 | 4 | 1 | 0.92 | 1.5 | -6 | -15 | -10
CCc1nnc(NC(=O)c2ccc3c(=O)n4c(nc3c2)CCC4)s1 | 59* | · | 24 | 2 | · | 0.91 | 0.94 | 1.4 | -6 | -41 | -16
Cc1nc(-c2ccccc2)nc2[nH]ccc(=O)c12 | 64* | · | 27 | 2 | 17 | 2.2* | ? | 1.9 | -6 | -37 | -10
C[C@@H]1CN([C@@H](C)CO)C(=O)c2cc(C#CC3(O)CCCC3)cnc2O[C@H]1CN(C)C(=O)Cc1ccncc1 | 8 | · | · | · | · | · | · | · | · | · | ·
SMILES | esBAF inh | MITF act | Wnt act | GAA850 FXN act | AHR act | esBAF Ring1 qPCR | Fgf4 repress | esBAF Bmi1 qPCR | A549 cytotox | HepG2 tox SP | HEK293 cytotox SP
CCS(=O)(=O)n1nc(-c2ccc(Cl)cc2)nc1SC | 57* | 66 | · | 0 | -2 | 1.2 | 0.9 | 1.2 | -15 | 21 | -20
CCCc1nc2ccc(Cl)cn2c1Cc1ccccc1 | -1 | · | 5 | · | · | · | · | · | · | · | ·
COc1cc(/C=C/c2ccc(O)cc2)cc(OC)c1 | 61* | · | 2 | 1 | 1 | 0.95 | 0.97 | 2 | -4 | -35 | 2
O=C(Nc1ccc(SC(F)F)cc1)C12CCC(CC1)C2 | 56* | 42 | 12 | 4 | 4 | 1.2 | ? | 1.7 | -5 | 26 | 1
COc1ccc(-c2cc(C(=O)Nc3ccc(C(N)=O)cc3)c3ccccc3n2)cc1 | 57* | · | 14 | 2 | 28 | 1.4 | ? | 1.6 | -5 | -6 | 1
C[C@H]1CCCCO[C@@H](CN(C)C(=O)C2CCCCC2)[C@@H](C)CN([C@@H](C)CO)C(=O)c2cc(NC(=O)CCC(F)(F)F)ccc2O1 | -1 | · | · | · | · | · | · | · | · | · | ·
O=C(CNC(=O)c1ccccc1F)Nc1ccc2c(c1)OCO2 | 62* | 67 | -3 | 1 | 22 | 1.1 | 0.88 | 1.5 | -15 | -9 | -13
CNc1cnc(-c2ccc(F)c(F)c2F)cn1 | 73* | · | -1 | 6 | · | 1.1 | 0.96 | 1.5 | -9 | -17 | -22
